Measured values as given in PubChem BioAssay AID1159580 (chemical genetic matrix, 2015).
About 2,000 (36%) of roughly 5,500 compounds were called active. About 18% were inconclusive and are not listed. Cut-off read from the data, not from the text of the source: active = normalized growth mostly below about 0.91 (no sharp cut-off); inconclusive = no clear call, values can overlap the other calls; inactive = mostly above about 0.92. The list shows a part of the results.

Experiment: chemical genetic growth profiling, strain panel (AID 1159580);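 note: tested at 20 µM; growth read once vehicle control cultures reached saturation at 30 °C; 1 = growth at the plate median or of vehicle wells; lower values mean less growth of the strain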
Details: growth OD

Measured: normalized growth

CC(C(=O)O)c1ccc(N2Cc3ccccc3C2=O)cc1 (configuration not stated)
active: S. cerevisiae deletion strains, locus YNL322C, strain KRE1 (second series), hits give low values 0.818
inactive: S. cerevisiae deletion strains, locus YKL009W, strain mrt4, hits give low values 0.998 | S. cerevisiae deletion strains, locus YKL068W, hits give low values 1 | S. cerevisiae deletion strains, locus YKL085W, strain MDH1 (second series), hits give low values 0.99 | S. cerevisiae deletion strains, locus YKL085W, strain MDH1, hits give low values 0.99 | S. cerevisiae deletion strains, locus YKL160W, strain elf1, hits give low values 0.986 | S. cerevisiae deletion strains, locus YKL190W, strain CNB1, hits give low values 1.01 | S. cerevisiae deletion strains, locus YKR001C, strain vps1, hits give low values 0.976 | S. cerevisiae deletion strains, locus YKR026C, strain gcn3, hits give low values 0.986 | S. cerevisiae deletion strains, locus YKR091W, strain srl3, hits give low values 0.983 | S. cerevisiae deletion strains, locus YLL001W, strain dnm1, hits give low values 0.96 | S. cerevisiae deletion strains, locus YLL026W, hits give low values 0.988 | S. cerevisiae deletion strains, locus YLL041C, strain sdh2, hits give low values 0.99 | S. cerevisiae deletion strains, locus YLR027C, strain aat2, hits give low values 0.985 | S. cerevisiae deletion strains, locus YLR039C, strain RIC1, hits give low values 0.994 | S. cerevisiae deletion strains, locus YLR058C, strain SHM2, hits give low values 1.01 | S. cerevisiae deletion strains, locus YLR102C, strain apc9, hits give low values 0.992 | S. cerevisiae deletion strains, locus YLR113W, strain HOG1, hits give low values 0.984 | S. cerevisiae deletion strains, locus YLR221C, strain rsa3, hits give low values 0.928 | S. cerevisiae deletion strains, locus YLR258W, strain gsy2, hits give low values 0.976 | S. cerevisiae deletion strains, locus YLR262C, strain YPT6 (second series), hits give low values 0.966 | S. cerevisiae deletion strains, locus YLR262C, strain YPT6, hits give low values 1.03 | S. cerevisiae deletion strains, locus YLR268W, strain sec22, hits give low values 0.997 | S. cerevisiae deletion strains, locus YLR320W, strain mms22, hits give low values 0.918 | S. cerevisiae deletion strains, locus YLR330W, strain CHS5, hits give low values 1.01 | S. cerevisiae deletion strains, locus YLR342W, strain FKS1 (second series), hits give low values 1.01 | S. cerevisiae deletion strains, locus YLR342W, strain FKS1, hits give low values 0.981 | S. cerevisiae deletion strains, locus YLR357W, strain rsc2, hits give low values 0.957 | S. cerevisiae deletion strains, locus YLR370C, strain arc18, hits give low values 0.974 | S. cerevisiae deletion strains, locus YLR371W, strain rom2, hits give low values 0.995 | S. cerevisiae deletion strains, locus YLR384C, strain iki3, hits give low values 0.984 | S. cerevisiae deletion strains, locus YLR418C, strain cdc73, hits give low values 0.951 | S. cerevisiae deletion strains, locus YML016C, strain PPZ1, hits give low values 1.02 | S. cerevisiae deletion strains, locus YML032C, strain rad52, hits give low values 0.975 | S. cerevisiae deletion strains, locus YML120C, strain ndi1, hits give low values 0.934 | S. cerevisiae deletion strains, locus YML124C, strain tub3, hits give low values 0.993 | S. cerevisiae deletion strains, locus YMR058W, strain fet3, hits give low values 0.984 | S. cerevisiae deletion strains, locus YMR078C, strain ctf18, hits give low values 0.995 | S. cerevisiae deletion strains, locus YMR125W, strain sto1, hits give low values 0.973 | S. cerevisiae deletion strains, locus YMR129W, hits give low values 0.986 | S. cerevisiae deletion strains, locus YMR205C, strain PFK2, hits give low values 0.98 | S. cerevisiae deletion strains, locus YMR223W, strain ubp8, hits give low values 0.98 | S. cerevisiae deletion strains, locus YMR231W, strain pep5, hits give low values 0.988 | S. cerevisiae deletion strains, locus YMR307W, strain GAS1, hits give low values 1.07 | S. cerevisiae deletion strains, locus YNL067W, strain RPL9B, hits give low values 1.01 | S. cerevisiae deletion strains, locus YNL071W, strain lat1, hits give low values 0.999 | S. cerevisiae deletion strains, locus YNL153C, strain GIM3, hits give low values 1.01 | S. cerevisiae deletion strains, locus YNL183C, strain NPR1, hits give low values 0.941 | S. cerevisiae deletion strains, locus YNL209W, strain ssb2, hits give low values 0.973 | S. cerevisiae deletion strains, locus YNL233W, strain BNI4, hits give low values 1.01 | S. cerevisiae deletion strains, locus YNL248C, strain rpa49, hits give low values 0.968 | S. cerevisiae deletion strains, locus YNL250W, strain rad50, hits give low values 1.01 | S. cerevisiae deletion strains, locus YNL271C, strain bni1, hits give low values 0.984 | S. cerevisiae deletion strains, locus YNL298W, strain CLA4, hits give low values 0.981 | S. cerevisiae deletion strains, locus YNL307C, strain MCK1, hits give low values 0.986 | S. cerevisiae deletion strains, locus YNL322C, strain KRE1, hits give low values 1.01 | S. cerevisiae deletion strains, locus YNR049C, strain mso1, hits give low values 0.987 | S. cerevisiae deletion strains, locus YNR052C, strain pop2, hits give low values 0.989 | S. cerevisiae deletion strains, locus YOL006C, strain TOP1, hits give low values 0.975 | S. cerevisiae deletion strains, locus YOL012C, strain htz1 1.17 | S. cerevisiae deletion strains, locus YOL147C, strain pex11, hits give low values 0.991 | S. cerevisiae deletion strains, locus YOR001W, strain rrp6, hits give low values 0.981 | S. cerevisiae deletion strains, locus YOR061W, strain CKA2, hits give low values 1.02 | S. cerevisiae deletion strains, locus YOR069W, strain VPS5, hits give low values 1.01 | S. cerevisiae deletion strains, locus YOR070C, strain gyp1, hits give low values 0.982 | S. cerevisiae deletion strains, locus YOR080W, strain dia2, hits give low values 0.987 | S. cerevisiae deletion strains, locus YOR083W, strain WHI5, hits give low values 0.965 | S. cerevisiae deletion strains, locus YOR106W, strain vam3, hits give low values 0.957 | S. cerevisiae deletion strains, locus YOR136W, strain idh2, hits give low values 0.991 | S. cerevisiae deletion strains, locus YOR144C, strain elg1, hits give low values 0.995 | S. cerevisiae deletion strains, locus YOR184W, strain ser1, hits give low values 0.963 | S. cerevisiae deletion strains, locus YOR231W, strain MKK1, hits give low values 0.973 | S. cerevisiae deletion strains, locus YOR265W, strain rbl2, hits give low values 0.982 | S. cerevisiae deletion strains, locus YOR270C, strain vph1, hits give low values 1.03 | S. cerevisiae deletion strains, locus YOR290C, strain snf2, hits give low values 0.917 | S. cerevisiae deletion strains, locus YOR316C, strain cot1, hits give low values 0.998 | S. cerevisiae deletion strains, locus YPL051W, strain arl3, hits give low values 0.995 | S. cerevisiae deletion strains, locus YPL078C, strain atp4, hits give low values 0.984 | S. cerevisiae deletion strains, locus YPL106C, strain sse1, hits give low values 0.984 | S. cerevisiae deletion strains, locus YPL240C, strain hsp82, hits give low values 0.99 | S. cerevisiae deletion strains, locus YPL256C, strain CLN2, hits give low values 0.984 | S. cerevisiae deletion strains, locus YPR119W, strain clb2, hits give low values 0.993 | S. cerevisiae deletion strains, locus YPR141C, strain kar3, hits give low values 1.01 | S. cerevisiae deletion strains, locus YPR163C, strain tif3, hits give low values 0.996 | S. cerevisiae deletion strains, locus YPR167C, strain met16, hits give low values 0.982 | S. cerevisiae deletion strains, strain wtn01, hits give low values 0.987 | S. cerevisiae strains, strain wild type, hits give low values 1.01
